{"source": "PubChem BioAssay AID1159580", "about": "(chemical genetic matrix, 2015)", "assay": "chemical genetic growth profiling, strain panel (AID 1159580);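 also: tested at 20 µM; growth read once vehicle control cultures reached saturation at 30 °C; 1 = growth at the plate median or of vehicle wells; lower values mean less growth of the strain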", "conditions": "growth OD", "key": {"[1]": {"conditions": "S. cerevisiae deletion strains, locus YAL013W, strain DEP1, hits give low values"}, "[2]": {"conditions": "S. cerevisiae deletion strains, locus YBR229C, strain ROT2, hits give low values"}, "[3]": {"conditions": "S. cerevisiae deletion strains, locus YDL101C, strain DUN1, hits give low values"}, "[4]": {"conditions": "S. cerevisiae deletion strains, locus YDL134C, strain PPH21, hits give low values"}, "[5]": {"conditions": "S. cerevisiae deletion strains, locus YDR150W, strain NUM1, hits give low values"}, "[6]": {"conditions": "S. cerevisiae deletion strains, locus YEL061C, strain CIN8, hits give low values"}, "[7]": {"conditions": "S. cerevisiae deletion strains, locus YGR078C, strain PAC10, hits give low values"}, "[8]": {"conditions": "S. cerevisiae deletion strains, locus YHR030C, strain SLT2, hits give low values"}, "[9]": {"conditions": "S. cerevisiae deletion strains, locus YHR087W, strain rtc3, hits give low values"}, "[10]": {"conditions": "S. cerevisiae deletion strains, locus YJL187C, strain SWE1, hits give low values"}, "[11]": {"conditions": "S. cerevisiae deletion strains, locus YJR043C, strain POL32, hits give low values"}, "[12]": {"conditions": "S. cerevisiae deletion strains, locus YJR075W, strain HOC1, hits give low values"}, "[13]": {"conditions": "S. cerevisiae deletion strains, locus YKL190W, strain CNB1, hits give low values"}, "[14]": {"conditions": "S. cerevisiae deletion strains, locus YLR039C, strain RIC1, hits give low values"}, "[15]": {"conditions": "S. cerevisiae deletion strains, locus YLR058C, strain SHM2 (second series), hits give low values"}, "[16]": {"conditions": "S. cerevisiae deletion strains, locus YLR085C, strain ARP6, hits give low values"}, "[17]": {"conditions": "S. cerevisiae deletion strains, locus YLR262C, strain YPT6, hits give low values"}, "[18]": {"conditions": "S. cerevisiae deletion strains, locus YML094W, strain GIM5, hits give low values"}, "[19]": {"conditions": "S. cerevisiae deletion strains, locus YMR219W, strain ESC1, hits give low values"}, "[20]": {"conditions": "S. cerevisiae deletion strains, locus YMR263W, strain SAP30, hits give low values"}, "[21]": {"conditions": "S. cerevisiae deletion strains, locus YMR307W, strain GAS1, hits give low values"}, "[22]": {"conditions": "S. cerevisiae deletion strains, locus YNL153C, strain GIM3, hits give low values"}, "[23]": {"conditions": "S. cerevisiae deletion strains, locus YNL298W, strain CLA4 (second series), hits give low values"}, "[24]": {"conditions": "S. cerevisiae deletion strains, locus YNL322C, strain KRE1, hits give low values"}, "[25]": {"conditions": "S. cerevisiae deletion strains, locus YNR030W, strain Alg12, hits give low values"}, "[26]": {"conditions": "S. cerevisiae deletion strains, locus YOL006C, strain TOP1, hits give low values"}, "[27]": {"conditions": "S. cerevisiae deletion strains, locus YPL055C, strain LGE1, hits give low values"}, "[28]": {"conditions": "S. cerevisiae deletion strains, locus YPL241C, strain CIN2, hits give low values"}, "[29]": {"conditions": "S. cerevisiae deletion strains, locus YPR135W, strain CTF4, hits give low values"}, "[30]": {"conditions": "S. cerevisiae deletion strains, locus YCL061C, strain MRC1, hits give low values"}}, "note": "About 2,000 (36%) of roughly 5,500 compounds were called active. Another 18% or so got no clear call; they are omitted. Rule as the data show it: active = normalized growth mostly below about 0.91 (no sharp cut-off); inconclusive = no clear call, values can overlap the other calls; inactive = mostly above about 0.92. The list shows a part of the results."}
{"smiles": "O=C(Nc1nncs1)c1ccncc1", "values": [{"measurement": "normalized growth", "setting": "[1]", "result": "0.983 (inactive)"}, {"measurement": "normalized growth", "setting": "[2]", "result": "1 (inactive)"}, {"measurement": "normalized growth", "setting": "[3]", "result": "0.999 (inactive)"}, {"measurement": "normalized growth", "setting": "[4]", "result": "1.02 (inactive)"}, {"measurement": "normalized growth", "setting": "[5]", "result": "0.946 (inactive)"}, {"measurement": "normalized growth", "setting": "[6]", "result": "0.999 (inactive)"}, {"measurement": "normalized growth", "setting": "[7]", "result": "1 (inactive)"}, {"measurement": "normalized growth", "setting": "[8]", "result": "0.996 (inactive)"}, {"measurement": "normalized growth", "setting": "[9]", "result": "1 (inactive)"}, {"measurement": "normalized growth", "setting": "[10]", "result": "0.992 (inactive)"}, {"measurement": "normalized growth", "setting": "[11]", "result": "1.01 (inactive)"}, {"measurement": "normalized growth", "setting": "[12]", "result": "0.991 (inactive)"}, {"measurement": "normalized growth", "setting": "[13]", "result": "1.03 (inactive)"}, {"measurement": "normalized growth", "setting": "[14]", "result": "1.08 (inactive)"}, {"measurement": "normalized growth", "setting": "[15]", "result": "1 (inactive)"}, {"measurement": "normalized growth", "setting": "[16]", "result": "1.04 (inactive)"}, {"measurement": "normalized growth", "setting": "[17]", "result": "1.05 (inactive)"}, {"measurement": "normalized growth", "setting": "[18]", "result": "1.02 (inactive)"}, {"measurement": "normalized growth", "setting": "[19]", "result": "1 (inactive)"}, {"measurement": "normalized growth", "setting": "[20]", "result": "0.949 (inactive)"}, {"measurement": "normalized growth", "setting": "[21]", "result": "1.02 (inactive)"}, {"measurement": "normalized growth", "setting": "S. cerevisiae deletion strains, locus YNL128W, strain TEP1, hits give low values", "result": "1.02 (inactive)"}, {"measurement": "normalized growth", "setting": "[22]", "result": "0.995 (inactive)"}, {"measurement": "normalized growth", "setting": "[23]", "result": "1.07 (inactive)"}, {"measurement": "normalized growth", "setting": "[24]", "result": "1 (inactive)"}, {"measurement": "normalized growth", "setting": "[25]", "result": "1.04 (inactive)"}, {"measurement": "normalized growth", "setting": "[26]", "result": "1.08 (inactive)"}, {"measurement": "normalized growth", "setting": "[27]", "result": "0.888 (inactive)"}, {"measurement": "normalized growth", "setting": "[28]", "result": "1.03 (inactive)"}, {"measurement": "normalized growth", "setting": "[29]", "result": "1.05 (inactive)"}, {"measurement": "normalized growth", "setting": "S. cerevisiae strains, strain wild type, hits give low values", "result": "1.04 (inactive)"}]}
{"smiles": "O=C(CSc1nnc(NC(=O)c2cccc([N+](=O)[O-])c2)s1)Nc1ccc2c(c1)OCO2", "values": [{"measurement": "normalized growth", "setting": "[1]", "result": "0.991 (inactive)"}, {"measurement": "normalized growth", "setting": "[2]", "result": "0.995 (inactive)"}, {"measurement": "normalized growth", "setting": "[30]", "result": "1.01 (inactive)"}, {"measurement": "normalized growth", "setting": "[3]", "result": "0.986 (inactive)"}, {"measurement": "normalized growth", "setting": "[5]", "result": "0.982 (inactive)"}, {"measurement": "normalized growth", "setting": "[6]", "result": "0.982 (inactive)"}, {"measurement": "normalized growth", "setting": "[7]", "result": "0.991 (inactive)"}, {"measurement": "normalized growth", "setting": "[8]", "result": "0.985 (inactive)"}, {"measurement": "normalized growth", "setting": "[9]", "result": "0.997 (inactive)"}, {"measurement": "normalized growth", "setting": "[10]", "result": "0.995 (inactive)"}, {"measurement": "normalized growth", "setting": "[11]", "result": "0.977 (inactive)"}, {"measurement": "normalized growth", "setting": "[12]", "result": "1.02 (inactive)"}, {"measurement": "normalized growth", "setting": "[14]", "result": "0.976 (inactive)"}, {"measurement": "normalized growth", "setting": "[15]", "result": "0.985 (inactive)"}, {"measurement": "normalized growth", "setting": "[16]", "result": "0.996 (inactive)"}, {"measurement": "normalized growth", "setting": "[17]", "result": "0.985 (inactive)"}, {"measurement": "normalized growth", "setting": "[18]", "result": "0.948 (inactive)"}, {"measurement": "normalized growth", "setting": "[19]", "result": "1 (inactive)"}, {"measurement": "normalized growth", "setting": "[20]", "result": "1.01 (inactive)"}, {"measurement": "normalized growth", "setting": "[21]", "result": "1.05 (inactive)"}, {"measurement": "normalized growth", "setting": "[22]", "result": "1.01 (inactive)"}, {"measurement": "normalized growth", "setting": "[23]", "result": "1 (inactive)"}, {"measurement": "normalized growth", "setting": "[24]", "result": "0.989 (inactive)"}, {"measurement": "normalized growth", "setting": "[25]", "result": "1.01 (inactive)"}, {"measurement": "normalized growth", "setting": "[27]", "result": "0.998 (inactive)"}, {"measurement": "normalized growth", "setting": "[29]", "result": "0.939 (inactive)"}]}
{"smiles": "O=C(Nc1nccs1)c1ccc([N+](=O)[O-])cc1", "values": [{"measurement": "normalized growth", "setting": "[1]", "result": "0.979 (inactive)"}, {"measurement": "normalized growth", "setting": "[2]", "result": "0.97 (inactive)"}, {"measurement": "normalized growth", "setting": "[30]", "result": "0.992 (inactive)"}, {"measurement": "normalized growth", "setting": "[3]", "result": "0.972 (inactive)"}, {"measurement": "normalized growth", "setting": "[4]", "result": "1.01 (inactive)"}, {"measurement": "normalized growth", "setting": "[5]", "result": "0.984 (inactive)"}, {"measurement": "normalized growth", "setting": "[6]", "result": "0.968 (inactive)"}, {"measurement": "normalized growth", "setting": "[7]", "result": "0.973 (inactive)"}, {"measurement": "normalized growth", "setting": "[8]", "result": "0.977 (inactive)"}, {"measurement": "normalized growth", "setting": "[9]", "result": "0.973 (inactive)"}, {"measurement": "normalized growth", "setting": "[11]", "result": "1.02 (inactive)"}, {"measurement": "normalized growth", "setting": "[12]", "result": "0.924 (inactive)"}, {"measurement": "normalized growth", "setting": "[13]", "result": "1 (inactive)"}, {"measurement": "normalized growth", "setting": "[14]", "result": "0.851 (inactive)"}, {"measurement": "normalized growth", "setting": "[15]", "result": "0.981 (inactive)"}, {"measurement": "normalized growth", "setting": "[16]", "result": "0.729 (active)"}, {"measurement": "normalized growth", "setting": "[17]", "result": "0.917 (inactive)"}, {"measurement": "normalized growth", "setting": "[18]", "result": "0.94 (inactive)"}, {"measurement": "normalized growth", "setting": "[19]", "result": "0.978 (inactive)"}, {"measurement": "normalized growth", "setting": "[20]", "result": "0.986 (inactive)"}, {"measurement": "normalized growth", "setting": "[21]", "result": "0.905 (inactive)"}, {"measurement": "normalized growth", "setting": "[22]", "result": "0.976 (inactive)"}, {"measurement": "normalized growth", "setting": "[23]", "result": "0.976 (inactive)"}, {"measurement": "normalized growth", "setting": "[24]", "result": "0.983 (inactive)"}, {"measurement": "normalized growth", "setting": "[25]", "result": "0.97 (inactive)"}, {"measurement": "normalized growth", "setting": "[26]", "result": "0.514 (active)"}, {"measurement": "normalized growth", "setting": "[27]", "result": "0.97 (inactive)"}, {"measurement": "normalized growth", "setting": "[28]", "result": "0.954 (inactive)"}, {"measurement": "normalized growth", "setting": "[29]", "result": "0.933 (inactive)"}]}
